# According to PubChem BioAssay (NCATS):
# Records with an inconclusive call do not appear. Entries that show only a call come without a potency. A number with no mark means an inactive call. Active and inactive are the calls of the source. Calls come from the whole dose curve; as a rule, active = well fitted inhibition curve with a large enough effect; inconclusive = small, poorly fitted or top-dose-only effect; inactive = no such curve, though single readings can be large or run the other way.
# Test: qHTS to identify inhibitors of the type 1 interferon - major histocompatibility complex class I in skeletal muscle: primary screen against the NCATS Mechanism Interrogation Plate v5.0 (MIPE) Libary (AID 1347411); note: nearly all actives have a fitted effect of over 65% in size
# Conditions: iHSKM cells + IFN-b, HiBiT-tagged MHC-I luminescence, 24 h; series mostly up to 45.8 µM
# Description: Assay Submitter (PI): Travis B. Kinder Ph.D. & James Inglese Ph.D.
# Assay Development and Screening Technology Laboratory (ADST)
# National Center for Advancing Translational Sciences (NCATS), Rockville, MD
# National Institute of Health (NIH), Bethesda, Maryland
# Idiopathic inflammatory myopathies, collectively referred to as myositis, are a group of rare autoimmune diseases characterized by skeletal muscle inflammation, weakness, and usually accompanied by systemic pathologies of the skin, lungs, or vasculature. Current immunosuppressive therapies and glucocorticoids are often not curative and are accompanied by harsh side effects, especially in children with juvenile myositis. We initiated a drug repurposing and development program to identify more targeted, less toxic therapeutics to treat myositis. Although its cause is not known, muscle from a subset of patients have an abundance of the inflammatory type 1 interferon (IFN) and a down-stream product major histocompatibility complex class I (MHC class I), which are both thought to contribute to damage and weakness. We conducted quantitative high throughput screening on 6,576 compounds (4,679 unique) through a series of cell-based assays to identify those that inhibit the IFN-stimulated expression of MHC class I in muscle precursor cells (myoblasts). The compound identification and evaluation strategy utilized a primary screen with reporter-tagged MHC class I in genome-engineered myoblasts, ATP content counter screen for viability, HLA-ABC immunofluorescence secondary screen, and HLA-B RT-qPCR tertiary screen.
# The primary screen utilized CRISPR/Cas9 genome-engineering of immortalized human myoblasts, C25cl48, where a pro-luminescent reporter HiBit was fused to the C-terminus of endogenous MHC class I allele HLA-B*08:01 (HLA-B HiBit myoblasts). HiBit is an 11 amino acid fragment of NanoLuc luminescent reporter (Promega Corporation), and when complexed to the larger LgBit fragment, the reconstituted enzyme produces light in the presence of furimazine substrate (Schwinn et al., 2018). Briefly, HLA-B HiBit myoblasts were plated into 1536-well plates, treated with 4.0 ng/ml human IFN-beta and 2,480 compounds from the NCATS Mechanism Interrogation Plate v5.0 (MIPE5.0) in an 11-point, 1:3 titration with a high final concentration of 46 uM. After 24 hrs of treatment, cells were assayed by Nano-Glo HiBiT Lytic Detection System (Promega) and luminescence measured by a ViewLux 1430 Ultra HTS (Perkin Elmer).
# Schwinn MK, Machleidt T, Zimmerman K, Eggers CT, Dixon AS, Hurst R, Hall MP, Encell LP, Binkowski BF, Wood K V. 2018. CRISPR-Mediated Tagging of Endogenous Proteins with a Luminescent Peptide. ACS Chem Biol 13:467-474. doi:10.1021/acschembio.7b00549
# PROTOCOL TABLE (as described by Inglese et al., 2007)
# SEQUENCE No. (e.g., 1, 2, 3, etc.); […] (e.g., Cells, Incubation, Reagent, etc.); VALUE; DESCRIPTION
# 1a; Cells; 5 uL; Use a Multidrop Combi (Thermo Scientific) to seed 300 cells/well into 24 Greiner 1536 well white/solid bottom, high base, TC plates in 5 ul/well of iHSKM growth medium (GM) without dexamethasone into columns 1+2. Add metal lids with gas-exchange holes
# 1b; Cells; 5 uL; Use a Multidrop Combi (Thermo Scientific) to seed 300 cells/well into 24 Greiner 1536 well white/solid bottom, high base, TC plates in 5 ul/well of iHSKM GM without dexamethasone + 4 ng/ml IFN-b into columns 3 - 48. Add metal lids with gas-exchange holes
# 2; Incubate; 1 hr; Incubate at 37 C, 5% CO2, 95% RH
# 3; Compounds; 23 nl; Use Pin Tool (Wako) to transfer DMSO control, ruxolitinib IFN-b inhibitor control [High Concentration = 80 uM final, 16-pt, 1:2 in duplicate], and library compounds in DMSO
# 4; Incubate; 24 hrs; Incubate at 37 C, 5% CO2, 95% RH
# 5; Dispense; 2.5 ul; Use BioRAPTR FRD (Beckman Coulter) to add HiBit lytic reagent
# 6; Incubate; 10 min; Incubate in the dark at ambient temperature for lysis
# 7; Detector; 5 sec; Measure luminescence with ViewLux 1430 Ultra HTS (Perkin Elmer). […]
# Potency is the fitted concentration of half-maximal effect.
Compound,Potency,"activity change, negative = inhibition"
N#Cc1ccc(C(c2ccc(C#N)cc2)n2cncn2)cc1,inactive,
Cc1c(C)c2c(c(C)c1O)CCC(C)(COc1ccc(CC3SC(=O)NC3=O)cc1)O2 (stereo not given),inactive,
CCN(CC)CCCC(C)Nc1ccnc2cc(Cl)ccc12 (stereo not given),,34% [at 8.44 µM]
Cc1cccc(-c2nn(C(=S)Nc3ccccc3)cc2-c2ccnc3ccccc23)n1,inactive,
NS(=O)(=O)c1cc2c(cc1Cl)NC=NS2(=O)=O,inactive,
O=C1CCC(N2C(=O)c3ccccc3C2=O)C(=O)N1 (stereo not given),inactive,
O=C(O)CCc1ccc(NCc2cccc(Oc3ccccc3)c2)cc1,inactive,
N[C@@H]1CONC1=O,inactive,
Cn1cnc2c(F)c(Nc3ccc(Br)cc3Cl)c(C(=O)NOCCO)cc21,inactive,
O=NN(CCCl)C(=O)NCCCl,inactive,
CCC(C)N(C)C(=O)c1cc2ccccc2c(-c2ccccc2Cl)n1 (stereo not given),inactive,
Cc1cc(-c2ccc(CC(=O)Nc3ccc(-c4cccnc4)cc3)cc2)ccn1,inactive,
NCCCC(N)(C(=O)O)C(F)F (stereo not given),inactive,
C[C@@H]1CN(Cc2ccc(F)cc2)[C@@H](C)CN1C(=O)c1cc2c(C(=O)C(=O)N(C)C)cn(C)c2cc1Cl,inactive,
Cc1cc([C@@H](C)Nc2ccccc2C(=O)O)c2nc(N3CCOCC3)cc(=O)n2c1,inactive,
O=C(Nc1ccc(F)c(C(F)(F)F)c1)Nc1nnc(-c2ccncc2)s1,inactive,
Cc1cc(SCc2sc(-c3ccc(C(F)(F)F)cc3)nc2C)ccc1OCC(=O)O,inactive,
CCN(CC)CCCC(C)Nc1nc(C)cc(Nc2ccc3nc(C)cc(N)c3c2)n1 (stereo not given),inactive,
COc1cc2c(cc1OC)CN(CCc1ccc(NC(=O)c3cccc4c(=O)c5cccc(OC)c5[nH]c34)cc1)CC2,inactive,
Cn1cc(-c2ccc3nnc(C(F)(F)c4ccc5ncccc5c4)n3n2)cn1,inactive,

Compound,Potency,"activity change, negative = inhibition"
OCCn1cc(-c2cnc3nnn(Cc4ccc5ncccc5c4)c3n2)cn1,inactive,
Clc1ccc(Nc2nnc(Cc3ccncc3)c3ccccc23)cc1,inactive,
Cc1ccc(N(CC2=NCCN2)c2cccc(O)c2)cc1,inactive,
CC(C)c1onc(-c2c(Cl)cccc2Cl)c1COc1ccc(/C=C/c2cccc(C(=O)O)c2)c(Cl)c1,inactive,
CCc1cncnc1N1CCN(Cc2nc3ccc(C(F)(F)F)cc3[nH]2)CC1,inactive,
CS(=O)(=O)c1cccc(CNc2nc(Nc3ccc4c(c3)CCC(=O)N4)ncc2C(F)(F)F)c1,10.4 µM (active),
Cc1cnc(Nc2ccc(OCCN3CCCC3)cc2)nc1Nc1cccc(S(=O)(=O)NC(C)(C)C)c1,5.23 µM (active),
CN(C(=O)c1ccc(F)cc1C(F)(F)F)C1CCN(c2nnc(-c3ccnn3C)c3ccccc23)CC1,inactive,
CCC(C)(C)C(=O)O[C@H]1C[C@@H](C)C=C2C=C[C@H](C)[C@H](CC[C@@H]3C[C@@H](O)CC(=O)O3)[C@H]21,inactive,
CN(C)c1ccc(C2Nc3ccc4ccccc4c3C3=C2C(=O)CC(C)(C)C3)cc1Br (stereo not given),inactive,
CN1CCN(CCCN2c3ccccc3Sc3ccc(C(F)(F)F)cc32)CC1,inactive,
O=C(O)[C@@H](c1ccc(OCc2ccc3ccccc3n2)cc1)C1CCCC1,inactive,
CN(C)c1ccc(Nc2nc(N)n(C(=O)c3c(F)cccc3F)n2)cc1,16.5 µM (active),
CS(=O)(=O)Oc1ccc2c(NC(N)=O)c(C(=O)c3ccc(Cl)cc3Cl)oc2c1,inactive,
CC(C)(Sc1ccc(CCN(CCCCC2CCCCC2)C(=O)NC2CCCCC2)cc1)C(=O)O,inactive,
CN[C@@H](C)C(=O)N[C@H]1CCCC[C@H]2CC[C@@H](C(=O)N[C@@H](c3ccccc3)c3cn(CCCCc4ccc(CCCCn5cc([C@@H](NC(=O)[C@@H]6CC[C@@H]7CCCC[C@H](NC(=O)[C@H](C)NC)C(=O)N76)c6ccccc6)nn5)cc4)nn3)N2C1=O,3.3 µM (active),
COc1ccccc1-c1cccc(-c2c(O)c3cc(C#N)c(Cl)cc3[nH]c2=O)c1,inactive,
CCOc1ccn(-c2ccc(F)cc2)c(=O)c1C(=O)Nc1ccc(Oc2ccnc(N)c2Cl)c(F)c1,inactive,
CC(C)C[C@H](NC(=O)[C@@H](O)[C@H](N)Cc1ccccc1)C(=O)O,inactive,
Cc1c(CCOc2ccc(C(=O)O)cc2)c2cc(Cl)ccc2n1C(c1ccccc1)c1ccccc1,inactive,
